Assay outcomes as filed in PubChem.
Most compounds without a hit are left out; they make up all but 2.4% or so of the library.
SmPrx2 inh = blocks S. mansoni peroxiredoxin 2 enzymatic activity; S. mansoni Prx2 activity coupled to TGR/GSH (TGR is thioredoxin glutathione reductase), NADPH fluorescence loss, qHTS; Potency, µM; 65,000 tested, 0.07% active; AID 448
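Activity is read as the drop in NADPH fluorescence (365/450 nm), recorded every 30 sec for 8 min after H2O2 addition. Prx2 is coupled to TGR-driven NADPH oxidation through glutathione, in phosphate buffer pH 7.4.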
Anthrax LT inh = blocks cellular internalization of anthrax lethal toxin | Potency, µM (series often up to 40 µM), inactives show top-dose activity change, negative = inhibition, most hits filed as inhibitors | Cells, anthrax lethal toxin internalization, FRET ratio (460/530) | 70,000 tested, 0.67% active; note: % is set by controls: 0 for no effect and ±100 for the full control effect; nearly all actives have a fitted effect of over 50% in size
AmpC inh det = blocks E. coli AmpC beta-lactamase in presence of detergent. 71,000 tested, 0.09% active. Potency, µM (doses to about 28.7 µM), without a hit: at the top dose activity change, negative = inhibition. purified AmpC, nitrocefin hydrolysis with detergent. P00811; active = well fitted curve in the direction sought with a large enough effect; inconclusive = small, poorly fitted or top-dose-only effect; note: % is set by controls: 0 for no effect and ±100 for the full control effect
Target sequence (P00811 whole entry, looked up): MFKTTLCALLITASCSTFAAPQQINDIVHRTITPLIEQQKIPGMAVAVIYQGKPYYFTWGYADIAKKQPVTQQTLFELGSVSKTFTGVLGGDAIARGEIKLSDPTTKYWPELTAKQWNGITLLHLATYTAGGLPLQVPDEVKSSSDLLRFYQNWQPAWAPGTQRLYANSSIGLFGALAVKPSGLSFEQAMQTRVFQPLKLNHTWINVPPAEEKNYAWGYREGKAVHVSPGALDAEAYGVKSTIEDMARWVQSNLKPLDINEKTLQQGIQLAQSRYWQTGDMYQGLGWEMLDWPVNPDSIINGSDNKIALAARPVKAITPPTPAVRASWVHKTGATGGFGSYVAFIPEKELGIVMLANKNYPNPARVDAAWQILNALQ
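E. coli AmpC (5.3 nM) in 20 mM phosphate pH 7.0 with 0.01% Triton X-100, preincubated 15 min RT with compound; nitrocefin (2 uL of 800 uM stock) hydrolysis followed by 480 nm absorbance every 20 s over 4 min.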
AmpC inh no det = inhibitors of E. coli AmpC beta-lactamase without detergent; P00811; AmpC nitrocefin hydrolysis, absorbance 480 nm, no detergent; Potency, µM (highest dose often 28.7 µM), for inactives: top-dose activity change, negative = inhibition; 71,000 tested, 1.8% active; AID 585; note: % of control where 0% means no effect
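Enzyme, pH 7.0 phosphate. Compound titrations were pre-incubated with AmpC for 15 min at room temperature before nitrocefin (stock 800 uM) addition; product formation was recorded at 480 nm every 20 s for 4 min.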
Starred values were filed as active, the others as inactive; ? = inconclusive; . = no result given; [ ] = dose if it differs, or a comment. Unless noted, calls come from the whole dose curve. Potency is the fitted concentration of half-maximal effect.

SMILES	SmPrx2 inh	Anthrax LT inh	AmpC inh det	AmpC inh no det
Oc1ccc(Cl)cc1Cc1cc(Cl)cc(Cc2cc(Cl)ccc2O)c1O	>57	4µM*	2%[5.75 µM]	-18%[5.75 µM]
COc1ccc(C2CC(c3ccco3)n3ncnc3N2)cc1 (stereo unspecified)	>57	-10%	8%	2.5µM*[single pt active]
Oc1ccc(CNc2ccc(F)cc2)c2cccnc12	?	-6%	1%	10µM*
O=C(Nc1ccc(S(=O)(=O)N2CCc3ccccc32)cc1)c1ccco1	>57	-5%	12%	-25%
COc1ccc(C(=O)CSc2nnc(-c3cc4ccccc4cc3O)n2Cc2ccco2)cc1	>57	?	15%	10µM*
CCOC(=O)C1CCCN(c2c(NCCCN(C)c3ccccc3)c(=O)c2=O)C1 (stereo unspecified)	>57	?	11%	42%
C[C@H](Oc1ccccc1)C(=O)N[C@@H]1C(=O)N2[C@@H]1SC(C)(C)[C@@H]2C(=O)O	>57	12%[3.58 µM]	0.63µM*	0.25µM*
CN(C)CC(CN(C)C)c1ccccn1	>57	-2%[8 µM]	-6%[5.75 µM]	-3%[5.75 µM]
CC(C)(C)OC(=O)N[C@@H](Cc1ccccc1)c1nnc(S(=O)(=O)Cc2ccccc2)o1	.	7.9µM*	13µM*	3.2µM*
O=c1cc(N2CCCC2)[nH]c(=O)n1-c1ccc(Cl)cc1	>57	-7%	-3%	-12%
O=C(Nc1ccc(N2CCN(C(=O)c3ccco3)CC2)c(Cl)c1)c1cc2ccccc2o1	>57	?	-4%	18%
NC[C@@H]1O[C@@H](O[C@H]2[C@@H](O)[C@H](O[C@@H]3[C@H](O)[C@H](N)C[C@H](N)[C@H]3O[C@@H]3O[C@@H](CO)[C@H](O)[C@H](O)[C@@H]3N)O[C@H]2CO)[C@H](N)[C@H](O)[C@@H]1O	>57	-5%	0%	2%
CCOCCCNC(=O)Cn1ncc2c(=O)oc3ccccc3c21	>57	-14%	8%	4µM*[single pt active]
O=C(NCc1ccc2c(c1)OCO2)c1ccc(NS(=O)(=O)c2ccc3c(c2)OCCO3)cc1	>57	-9%	-2%	10µM*
CCn1c(NC(=O)c2cccc(Cn3cc(Cl)cn3)c2)nc2ccccc21	>57	1%	19%	4µM*[single pt active]
O=C1c2ccccc2C(Nc2ccc3c(c2)OCCO3)N1c1ccccn1 (stereo unspecified)	>57	?	9%	14%
CC(C)(C)C(=O)[C@H]([C@@H](c1ccccc1)N1CCOCC1)N1CCOCC1	>57	3%[8 µM]	-2%[5.75 µM]	9%[5.75 µM]
O=C(O)CCCSc1ccccc1	>57	-3%[8 µM]	-6%[5.75 µM]	6%[5.75 µM]
COc1ccc2cc3cc(C(=O)NCCc4ccc(OC)c(OC)c4)oc3nc2c1	>57	13µM*	-2%	65%
CS(=O)(=O)O[C@H]1CN2CCC1CC2	>57	-4%[8 µM]	-7%[5.75 µM]	0%[5.75 µM]
CC(C)c1cccc2c([Si](C)(C)C)c3c(nc12)-c1cccc(=O)n1C3	>57	?	-8%	217%
O=C1OC2(c3ccc(O)cc3Oc3cc(O)ccc32)c2c1c(-c1ccccc1)c(-c1ccccc1)c(-c1ccccc1)c2-c1ccccc1	>57	?	-5%[5.75 µM]	2.5µM*
Cn1nc(-c2ccc(Cl)cc2)c2cc(C(=O)N3CCCC3)sc21	>57	?	11%	42%
O=C(c1ccc(CS(=O)(=O)c2ccc(Br)cc2)o1)N1CCCC1	>57	-4%	15%	4µM*[single pt active]
Cn1c(=O)c2cc(S(=O)(=O)NC(C(=O)Nc3cccnc3)c3ccccc3)ccc2n(C)c1=O (stereo unspecified)	>57	-8%	11%	4µM*[single pt active]
SMILES	SmPrx2 inh	Anthrax LT inh	AmpC inh det	AmpC inh no det
Cc1cc(C)n2nc(S(=O)(=O)NCCc3ccccc3)nc2n1	>57	-10%	14%	4µM*[single pt active]
CSc1nc(N)c(C#N)c(-c2ccc(Cl)cc2)c1C#N	>57	?	-4%	?
O=C(/C=C\c1ccc(O)cc1)c1ccc(O)cc1O	.	-10%	2%	-18%
CCc1cc2cc(C(=O)N3CCN(Cc4ccccc4)CC3)sc2s1	.	13µM*	1%	76%
COc1ccc(OC)c([C@H]2Nc3ccccc3NC3=C2C(=O)CC(C)(C)C3)c1Br	>11	11%	-3%	74%
Nc1nc(Cl)nc2c1ncn2[C@@H]1O[C@@H](COP(=O)(O)OP(=O)(O)OP(=O)(O)O)[C@@H](O)[C@H]1O	>57	9%	-1%	-7%
CCOC(=O)C1CCCN(c2c(N3CCN(C4CCCCC4)CC3)c(=O)c2=O)C1 (stereo unspecified)	>57	-12%	9%	59%
O=C(NCCN1CCOCC1)c1cc(-c2ccc(Cl)cc2)on1	>57	?	10%	33%
N#CC(C#N)=NNc1cccc(Cl)c1	.	2.5µM*	.	.
Oc1ccc2c3c1O[C@H]1c4[nH]c5ccccc5c4C[C@]4(O)[C@H](C2)N(CC2CC2)CC[C@@]314	>57	?	-2%	32%
CN1CCN(C(=O)C2CCN(S(=O)(=O)c3ccc4c(c3)oc(=O)n4C)CC2)CC1	>57	2%	9%	4µM*[single pt active]
N#Cc1c(NC(=O)CSc2n[nH]c(Cc3ccccc3)n2)oc(-c2ccccc2)c1-c1ccccc1	>57	?	-1%	10µM*
O=C(CN1CCN(c2ccccc2)CC1)Nc1nnc(-c2ccccc2)s1	>57	-1%	-2%	-8%
CCN(CCNC(=O)CC1Oc2ccccc2NC1=O)c1ccccc1 (stereo unspecified)	>57	0%	13%	4µM*[single pt active]
Cn1c(Cn2c(=O)sc3ccccc32)nnc1SCC(=O)Nc1ccccc1	>57	1%	14%	4µM*[single pt active]
CN(CC(=O)Nc1ccc(C#N)cc1)Cc1ccc(Cl)cc1	>57	-13%	-2%	4%
CC(=O)OC[C@@H]1O[C@@H](O/N=C2/C[C@@H](O)[C@@H](O)[C@@H]3[C@@H]4C(=O)N(c5cccc(Oc6ccccc6)c5)C(=O)[C@H]4CC[C@H]23)[C@H](OC(C)=O)[C@H](OC(C)=O)[C@@H]1OC(C)=O	.	-4%[0.32 µM]	.	.
O=c1cc(-c2ccccc2O)oc2c(O)c(O)ccc12	?	?	-7%	?
COc1ccccc1CN(Cc1cc2c(C)ccc(C)c2[nH]c1=O)Cc1nnnn1Cc1ccco1	>57	16µM*	-3%	58%
O=C(c1ccc(CS(=O)(=O)c2ccccc2)o1)N1CCOCC1	>57	-14%	10%	2.5µM*[single pt active]
O=C(c1ccc(-c2nnc(-c3ccccc3)o2)cc1)N1CCCCCC1	>57	5%	-1%	78%
CCOC(=O)N1CCN(S(=O)(=O)c2ccc(C)c(C)c2C)CC1	>57	17%	-9%	63%
Cc1cc(C)n(-c2nc3ccccc3nc2N2CCN(S(=O)(=O)c3ccc(F)c(C)c3)CC2)n1	>57	15%	-2%	72%
O=C(CSc1nnc(Cc2cc(=O)[nH]c(=O)[nH]2)n1-c1ccc(F)cc1)NC1CCCC1	>57	-2%	3%	4µM*[single pt active]
O=C(O)[C@@H]1[C@@H]2O[C@H]([C@@H](Br)[C@H]2Br)[C@H]1C(=O)O	>57	-12%[8 µM]	-2%[5.75 µM]	6%[5.75 µM]
COc1cccc(OC)c1OCCNC[C@@H]1CSc2ccccc2O1	>57	?	-2%	36%
CC(C)CC(=O)Nc1c2c(nn1-c1ccc(F)cc1)CSC2	>57	1%	13%	4µM*[single pt active]
Cc1c(NC(=O)c2ccc(N3C(=O)C4C5C=CC(C5)C4C3=O)cc2)c(=O)n(-c2ccccc2)n1C (stereo unspecified)	>57	?	-3%	0%
Cc1noc(C)c1-c1ccc2ncnc(NCc3cccnc3)c2c1	>57	19%	8%	17%
COc1ccccc1CNc1nc(-c2cccc(NS(C)(=O)=O)c2)nc2ccccc12	>57	13µM*	9%	-11%
